# Assay outcomes as filed in PubChem.
# aSyn 5UTR act – Activators via SNCA 5'UTR binding, MLPCN. alpha-synuclein 5'UTR reporter, activators screen. activity score, % (tested at 7.5 µM), hits read low. 300,000 tested, 7.1% active; in the data active means activity score below about -60%
# Numbers without * were called inactive. A selection follows.
SMILES,aSyn 5UTR act
COc1cc(/C=C2\C(=N)N3N=CSC3=NC2=O)ccc1OS(=O)(=O)c1ccccc1[N+](=O)[O-],-75*
Cc1cc(NC2CCCC2)n2ncc(-c3ccccc3)c2n1,60
Cc1ccsc1/C=N/NC(=O)c1ccc([N+](=O)[O-])cc1,-88*
CCOC(=O)c1sc(NC(=S)NC(=O)C23CC4CC(CC(C4)C2)C3)cc1C,-104*
Cc1ccc(CNc2nc(C)cs2)cc1,-112*
O=C(Nc1nc(-c2ccccn2)cs1)c1ccccc1-n1cnnn1,98
COCCN1CCN(C(=O)c2cc(COc3cc(C)ccc3C)on2)CC1,-127*
COc1ccc(-c2cc3nc(CCl)[nH]c(=O)c3s2)cc1,71
CC(C)CCNC(=O)c1ccccc1NC(=O)C1=CSCCO1,-119*
O=Cc1ccc2noc(-c3ccc(Cl)cc3)c2c1,-67*
Cc1[nH]n(-c2cccc(Cl)c2)c(=O)c1C=NCc1ccco1,-134*
O=C(Nc1nc2ccccc2s1)C1CCCO1 (stereo not drawn),-132*
COc1ccc(OC)c(Nc2nc(-c3sc(NC(=O)c4ccccc4)nc3C)cs2)c1,-244*
COC(=O)c1sc(NC(=O)/C=C/c2ccc(C)cc2)nc1C,-71*
O=C(Nc1ccc(F)cc1F)Nc1csc2ccccc12,-67*
CN1CCN(C(=O)/C=C/c2ccc([N+](=O)[O-])o2)CC1,-83*
CC(C)(C)CC(=O)Nc1nnc(-c2cccs2)s1,-213*
N#Cc1c(NC(=O)c2cnccn2)sc2c1CCCC2,-128*
Cc1c(/N=C(\[O-])Nc2ccc(Br)cc2)sn[n+]1C,89
COc1ccc(Cl)cc1NC(=O)CN(C)CC(=O)Nc1ccccc1N1CCOCC1,112
COc1ccc(Nc2nc(N)nc(CSC(=S)N3CCCCC3)n2)cc1,-62*
O=C(NCCc1ccccc1)c1cnc(Cl)c(Cl)c1,-119*
CCCCCCC#Cc1ccc2c(c1)COc1c3ccccc3nn1-2,-141*
O=C(Nc1ccc(Br)cc1)c1cc2ccccn2n1,-117*
Cc1ccnc(NC(=O)Cc2ccc(-c3ccccc3)cc2)c1,-122*
SMILES,aSyn 5UTR act
CC1CCc2nc(NC(=O)Cc3cccs3)sc2C1 (stereo not drawn),-160*
c1cncc(-c2noc(-c3ccco3)n2)c1,-91*
c1csc(-c2csc(-c3cccs3)n2)c1,-104*
COc1cccc(/C=C/C(=O)c2ccc3c(c2)OCCO3)c1OC,-307*
Cc1ccc(-n2ncc3ccccc3c2=O)cc1Cl,-143*
C/C(=N\Nc1ccc(C(F)(F)F)cn1)c1ccncc1,-148*
Cc1cc(C(=O)Nc2ccccn2)no1,-104*
Clc1cccc(Cl)c1COn1nnc2ccccc21,-149*
COc1cccc(C(=O)Nc2ccc(N3CCN(C(=O)c4cccs4)CC3)cc2)c1,-162*
CC(C)(C)c1ccc(C(=O)Nc2cccc([N+](=O)[O-])c2)cc1,-193*
C/C(=C\C(=O)c1ccc(C)cc1)Nc1cccc(O)c1,-284*
Cc1ccc(O)c(NC(=O)CCC2CCCCC2)c1,-152*
O=C(CCN1C(=O)/C(=C/c2ccccc2Cl)SC1=S)N1CCOCC1,-73*
O=C(N/N=C/c1ccc2c(c1)OCO2)c1cccs1,-135*
CCCC(=O)Nc1ccc(-c2nc3cc(C)c(C)cc3o2)c(O)c1,-129*
Cc1cccc(Nc2nc(N)c([N+](=O)[O-])c(N3CCCC(C)C3)n2)c1 (stereo not drawn),59
CCOc1ccc2cc(C(=O)c3ccccc3)c(=O)oc2c1,-161*
CCN(CC)C(=S)SSC(=S)N(CC)CC,97
O=C(COC(=O)Cn1cnc2ccccc21)Nc1cc2c(cc1Cl)C(=O)c1ccccc1C2=O,-162*
N#C/C(=N/Nc1ccc([N+](=O)[O-])cc1)C(=N)N1CCCCC1,-86*
COc1ccc(-c2cn3cccnc3n2)cc1F,-108*
CCOc1ccc(N2C(=O)c3ccccc3C2O)cc1 (stereo not drawn),-96*
C/C(N)=C(/C#N)C(=O)CSc1ccccc1F,-115*
COc1cc(NC(=O)CCc2ccccc2)nc(OC)n1,-71*
Cc1ccc(C(=O)NNC(=O)c2ccco2)cc1,-69*
SMILES,aSyn 5UTR act
O=C(N/N=C/C(Cl)=C/c1ccccc1)c1ccccc1F,-192*
COc1cccc(NC(=O)Nc2ccccc2Br)c1,-120*
O=C(CSc1ccccc1)N1CCc2ccccc21,-113*
Nc1nc(-c2ccccc2)cc(-c2ccccc2O)n1,-123*
O=c1cc(-c2ccccc2)oc2cc(O)cc(O)c12,-171*
O=C(CN1CCOCC1)Nc1ccc(-c2nc3ccccc3[nH]2)cc1,-111*
COc1cc(/C=N/NC(=O)c2ccncc2)ccc1OCc1cnc(Cl)s1,-153*
COc1ccc(/C=C/C(=O)c2ccc([N+](=O)[O-])o2)cc1OC,61
O=C(/C=C/c1ccc(Br)o1)Nc1nccs1,-149*
C/C(=N\NC(=O)c1nnn(-c2nonc2N)c1CN(C)c1ccccc1)c1ccccn1,88
CCOC(=O)C(C)Oc1cccc2c(=O)n(CC(=O)NCc3ccco3)ccc12 (stereo not drawn),73
N/C(=N\OC(=O)c1ccco1)c1cccc([N+](=O)[O-])c1,-210*
Cc1c(/C=C/C(=O)c2ccc(C(C)C)cc2)cnn1C,-92*
COc1ccc(NC(=O)c2ccc3[nH]c(C)c(C)c3c2)cc1,-101*
CC/C(C)=N\Nc1nc(-c2cc3cc(OC)ccc3oc2=O)cs1,-119*
O=C(/C=C/c1ccc(OCCCF)cc1)Nc1ccnc(-c2cccnc2)n1,-121*
Cc1[nH]n(-c2ccccc2)c(=O)c1N=Nc1c(O)cc(S(=O)(=O)N(C)C)c2ccccc12,71
CCOC(=O)N1CC=C2C(C#N)=C(N)C(C#N)(C#N)[C@H](c3ccc(OCC)c(OCC)c3)[C@H]2C1,-78*
O=C(N/N=C/C=C\c1ccco1)c1cccs1,-152*
O=C(Nc1cccc(Cl)c1)Nc1ccc2c(c1)OCO2,-159*
N/C(=N\OC(=O)c1ccco1)c1ccccn1,-119*
CCOC(=O)c1cnn(-c2cc(C)c3ccccc3n2)c1N,-65*
COC(=O)c1cccc(N/C=C(\[N+](=O)[O-])S(=O)(=O)c2ccccc2)c1,-62*
CN(C)c1nc(N)nc(CSc2nc3cc(Cl)ccc3o2)n1,-126*
CNC(=O)c1ccc(-c2nc(-c3ccccc3)cs2)cc1,-116*
SMILES,aSyn 5UTR act
Clc1cccc(Cl)c1Cn1ccc(C2CC2)n1,-100*
Cc1nc(-c2ccc(NC(=O)C3CCCCC3)cc2)cs1,-174*
O=C(Nc1cccc(C(F)(F)F)c1)c1scc2c1OCCO2,-73*
CC(C)C(C(=O)Nc1nccs1)c1ccc(Cl)cc1 (stereo not drawn),58
Nc1ccc2nc(-c3ccc(N)c(Cl)c3)[nH]c2c1,-115*
CN(C)S(=O)(=O)c1ccc(C(=O)Nc2nc(-c3cccs3)cs2)cc1,-99*
N=c1c2c(n(Cc3ccc(Br)cc3)c3c1CCC3)CCCC2,60
N/C(=N\OC(=O)COc1ccc(Cl)cc1Cl)c1cccnc1,-146*
COc1ccc(OCCSc2nc(N)cc(N)n2)cc1,-103*
COc1nc(-c2ccccc2)ccc1-c1noc(-c2ccccc2F)n1,-109*
CN(C)c1ccc(N=Nc2ccccc2C(=O)OCC(=O)N(C)C2CCCCC2)cc1,-135*
C=CCc1c(C)nc2c(-c3ccccc3)cnn2c1N1CCOCC1,-175*
